AMA1-RON2 inh: AMA1-RON2 (P. falciparum) interaction inhibition. AlphaScreen AMA1-biotinylated RON2 peptide binding. Potency, µM (top dose mostly 58.2 µM), for the others: at the highest dose activity change, negative = inhibition, most hits filed as inhibitors. 360,000 tested, 0.2% active. AID 720542; active = well fitted inhibition curve with a large enough effect; inconclusive = small, poorly fitted or top-dose-only effect; inactive = no such curve, though single readings can be large or run the other way;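 also: potency is read from the fitted curve at half-maximal effect; 0% = vehicle wells and -100% = peptide control; nearly all actives have a fitted effect of over 45% in size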
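AMA1 (3D7) with his tag at 25 nM final met compounds first, then biotinylated RON2 peptide at 25 nM; detection used donor plus acceptor beads, 10 µg/mL apiece, read by AlphaScreen after 30 min at room temperature.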
CHX counter: counter-screen for Shiga toxin inhibitors: cycloheximide protein synthesis inhibition; cell reporter, cycloheximide protein synthesis inhibition counterscreen; max response, %; 300,000 tested, 12% active; in the data active = max response mostly above about 13%, no sharp cut-off; inactive = mostly below about 14%; also: read at 38.3 µM for the half of the compounds with a filed dose; 0% is about no effect
Shiga toxin inh: inhibitors of Shiga toxin in Vero cells | inhibition, % at 38.7 µM | Vero cells, Shiga toxin protein synthesis inhibition reporter | 290,000 tested, 9.2% active; in the data active = inhibition mostly above about 28%, no sharp cut-off; inactive = mostly below about 43%; also: 0% is about no effect
Marburg entry inh: inhibitors of Marburg virus binding or cell entry; Marburg virus pseudotyped entry inhibition, cell reporter; Potency, µM (titrated, usually from 37.8 µM), for the others: at the highest dose activity change, negative = inhibition, usual class: inhibitors; 300,000 tested, 1.8% active; AID 540276; calls by dose curve; tested in HEK293 cells; also: potency is read from the fitted curve at half-maximal effect; % is scaled to controls: 0 for no effect and ±100 for the full control effect
Lassa entry inh: inhibitors of Lassa virus binding or cell entry; Lassa virus pseudotype entry inhibition, cell reporter; Potency, µM (top dose mostly 37.9 µM), for the others: at the highest dose activity change, negative = inhibition, most hits filed as inhibitors; 300,000 tested, 1.2% active; AID 540256; calls by dose curve; tested in HEK293 cells; also: potency is read from the fitted curve at half-maximal effect; % is scaled to controls: 0 for no effect and ±100 for the full control effect; nearly all actives have a fitted effect of over 50% in size
* marks the source's active call; other numbers are inactive results; ? = inconclusive; . = no result given; [ ] = dose if it differs, or a comment. This excerpt belongs to a sample that is enriched for hits.

SMILES	AMA1-RON2 inh	CHX counter	Shiga toxin inh	Marburg entry inh	Lassa entry inh
Cc1ccc(NC2=CC(=O)C(=O)c3ccccc32)cc1	-19.3%	43.3*	114.6*	?	?
CCOC(=O)c1ccccc1NC(=O)CSc1cn(CC(=O)N2CCOCC2)c2ccccc12	.	.	.	.	10.8%[46.1 µM]
CCc1ccc(OCc2nnc(SCC(=O)NC3CCCCC3)o2)cc1	15.1%	19.7	46.7*	-5.5%[46.1 µM]	.
O=C(COc1ccc(C(=S)N2CCCC2)cc1)Nc1ccc(F)cc1	-11.9%	7.7	22.6	-23.2%	?
COc1cccc(CN(C(=O)c2cccc(C)c2)C2CCS(=O)(=O)C2)c1 (centres undefined)	.	.	.	?	-4.3%[46.1 µM]
FC(F)Sc1ccc(Nc2ncnc3nc[nH]c23)cc1	10.4%	35.7*	10.8*	-7.4%	58.7%[14.3 µM]
O=C1CCN(S(=O)(=O)c2ccccc2)CCN1CCOCc1cccc(F)c1	-0.5%	-2.0	6.8	.	.
CCOC(=O)c1ccc(NC(=O)c2ccc(NS(C)(=O)=O)cc2)cc1	9.5%	11.7	15.4	14.3%	-5.2%
O=C(Nc1ccc(CN2CCOCC2)cc1)c1ccc(Cl)cc1Cl	0.0%	16.5*	10.7	.	.
Cc1ccc(NC(=O)c2ccc(Cl)c(S(=O)(=O)N3CCCC3)c2)nc1	-0.5%	.	.	-18.0%	-12.3%[46.1 µM]
Cc1ccc(-n2ncc(-c3n[nH]c(=S)o3)c2N)cc1C	126.3%	.	.	.	.
CN(CC(=O)Nc1ccccc1C(F)(F)F)C(=O)C1=COCCO1	9.6%	.	.	1.5%	?
Cc1ccccc1Nc1nc(-c2sc(NC(=O)c3ccccc3)nc2C)cs1	.	11.7	50.0*	5.0%	.
CCC1=NN(C(=O)c2ccc(C)cc2)C(O)(c2ccc(Br)cc2)C1 (centres undefined)	23.6%	39.1*	44.2*	-4.3%	7.8%
COc1ccc(CNC(=O)[C@H](C)NC(=O)[C@@H]2Cc3ccccc3CN2)cc1	21.3%	1.7	-2.7	-17.8%[46.1 µM]	-3.4%[46.1 µM]
O=CNc1c(Br)cc2c(c1Br)Cc1cc(Br)ccc1-2	-3.7%	.	.	11.9%	5.2%
CCC(C(=O)NC1CCCCC1)n1c(SCc2cccc(C)c2)nc2ccncc21 (centres undefined)	7.7%	26.3*	21.2	?	30.6%[46.1 µM]
CC(C)(C)c1ccc(OCc2cc(=O)n3c4c(sc3n2)CCCC4)cc1	.	.	.	12.9%[46.1 µM]	-1.4%[46.1 µM]
N/C(=N\OC(=O)/C=C/c1ccccc1)c1ccc(Cl)cc1	10.4%	15.5*	17.5	?	-5.5%
CCC1CCCCN1C(=O)c1cc(-c2ccc(Cl)c(Cl)c2)on1 (centres undefined)	0.8%	39.1*	93.9*	7.3%	68.1%[14.3 µM]
CC(C)=CCC[C@H](C)C[C@@H]1CC2=C(C(=O)OC(C)(C)O2)[C@H](c2ccc(Cl)cc2)O1	-4.6%	.	.	.	.
CCN1CCN(Cc2ccc(OCc3ccccc3)c(OC)c2)CC1	-9.7%	49.3*	105.2*	-5.2%	10.6%
COc1cccc(CNc2ccc3c(c2)ncn3C)c1OC	-6.1%	18.6*	22.7	-0.3%	9.1%
CN(C)/C=C/C(=O)c1cnc(-c2ccccn2)s1	29.5%	36.1*	90.2*	-15.1%[46.1 µM]	-4.9%
CCN(Cc1ccccc1)C(=O)c1cc(COc2c(F)cccc2F)on1	3.4%	12.9*	18.0	-0.5%[46.1 µM]	?
SMILES	AMA1-RON2 inh	CHX counter	Shiga toxin inh	Marburg entry inh	Lassa entry inh
C=CCn1c(C)cc(C(=O)COC(=O)[C@@H](NC(=O)c2ccccc2Cl)C(C)C)c1C	4.4%[2.32 µM]	39.6*	19.1*	?	?
CCN(CC(=O)NC1CCCC1)S(=O)(=O)c1ccc(F)cc1	11.4%	4.5	0.6	.	.
O=S(=O)(Nc1cccc(-c2ccc(N3CCCCCC3)nn2)c1)c1ccc(C(F)(F)F)cc1	-10.3%	30.8*	40.8*	?	?
Cc1sc2ncnc(SCC(=O)NC(=O)NCc3ccco3)c2c1C	-8.2%	-1.6	22.8	5.1%	-11.5%
CC(=O)N[C@H]1CSSC[C@@H](C(=O)N2CCC[C@H]2C(=O)N2CCC[C@H]2C(=O)N[C@@H](CCCCN)C(=O)N[C@@H](CC(=O)O)C(N)=O)NC(=O)CNC(=O)[C@H](Cc2c[nH]c3ccccc23)NC(=O)[C@H](CCCNC(=N)N)NC(=O)[C@@H](Cc2ccc(Cl)c(Cl)c2)NC(=O)[C@H](Cc2cnc[nH]2)NC(=O)[C@H](CCC(=O)O)NC1=O	.	-7.4	-9.2	.	.
CCN(CC(=O)Nc1ccc2c(c1)OCCO2)S(=O)(=O)c1ccccc1	6.5%	23.9*	37.2*	?	?
COc1cccc(-c2nc(C=O)cs2)c1	24.5%	12.9	30.7*	10.9%	19.2%
Cn1c(CCN2CCN(c3ccccn3)CC2)nc2cc(NC(=O)COc3ccccc3)ccc21	-7.2%	10.0	-2.9	.	.
Cc1csc(SC(C)C(=O)Nc2ccc3c(c2)OCCO3)n1 (centres undefined)	-2.0%	29.4*	42.2	.	.
CC(=O)Nc1ccc(S(=O)(=O)NC2CC(=O)N(c3ccc4c(c3)OCCO4)C2)cc1 (centres undefined)	9.0%	.	.	-1.0%[46.1 µM]	13.1%
Cc1cc(/C=C2/C(=N)N3C(=NC2=O)SN=C3S(C)(=O)=O)c(C)n1-c1ccccc1F	-15.0%	5.6	60.7	?	?
CCNc1nc(NC(C)(C)C)nc(N2CCCC2)n1	5.6%	-2.8	-3.8	3.16µM*	?
C/C(=N\NC(=O)c1cccnc1)c1ccc(Br)cc1	23.5%	15.7*	27.3	14.8%[46.1 µM]	13.0%[46.1 µM]
O=C(CN1C(=O)CSc2ccc(S(=O)(=O)N3CCCC3)cc21)NCc1ccccc1Cl	.	.	.	.	-8.9%[46.1 µM]
O=C(O)c1cccc([N+](=O)[O-])c1C(=O)Nc1ccc2ccccc2c1	-2.3%	19.6*	21.8	.	.
COc1ccc(OC)c(NC(=O)c2cc3ccccc3o2)c1	-22.4%	27.0*	93.1	-10.6%[46.1 µM]	3.9%
O=C(CN1CCOCC1)Nc1ccccc1Sc1ccc(Cl)cc1	-18.8%	1.7	-7.5	?	?
O=C(c1noc2c1CCc1ccccc1-2)N1CCc2ccccc2C1	.	28.4*	60.5*	0.4%	.
O=C(Nc1ccccc1OC(F)F)c1cc2c(s1)CCC2	24.9%	39.9*	43.3*	.	.
CN(C)c1oc(/C=C/c2ccccc2)nc1C#N	1.4%	44.2*	48.1*	?	-23.1%
O=C(NCC1CCCO1)c1cccc(S(=O)(=O)Nc2ccccc2Cl)c1 (centres undefined)	4.8%	.	.	.	.
COc1cccc(Oc2ccc(N/C=C/C(=O)C(C)(C)C)cc2)c1	-13.2%	45.3*	28.1*	?	?

Screening data: PubChem BioAssay, National Center for Advancing Translational Sciences (NCATS)
